# Inconclusive results are not listed. Entries that show only a call come without a potency. The source made the active and inactive calls. Unless noted, the call rests on the fitted dose curve; in most records, active means well fitted curve in the direction sought with a large enough effect; inconclusive means small, poorly fitted or top-dose-only effect, or another doubt; inactive means no such curve, though single readings can be large; an effect the other way counts as inactive or inconclusive.
# Legend:
# [1] = target: Ubiquitin carboxyl-terminal hydrolase 1 (Homo sapiens) (UniProt O94782); test: Inhibitors of USP1/UAF1: Pilot qHTS (AID 504865);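 further: rhodamine fluorescence freed from ubiquitin-rhodamine substrate followed over time; top concentration of the series differs between compounds; nearly all actives have a fitted effect of over 35% in size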
# Chain of Ubiquitin carboxyl-terminal hydrolase 1 (Homo sapiens) (O94782 whole entry, looked up): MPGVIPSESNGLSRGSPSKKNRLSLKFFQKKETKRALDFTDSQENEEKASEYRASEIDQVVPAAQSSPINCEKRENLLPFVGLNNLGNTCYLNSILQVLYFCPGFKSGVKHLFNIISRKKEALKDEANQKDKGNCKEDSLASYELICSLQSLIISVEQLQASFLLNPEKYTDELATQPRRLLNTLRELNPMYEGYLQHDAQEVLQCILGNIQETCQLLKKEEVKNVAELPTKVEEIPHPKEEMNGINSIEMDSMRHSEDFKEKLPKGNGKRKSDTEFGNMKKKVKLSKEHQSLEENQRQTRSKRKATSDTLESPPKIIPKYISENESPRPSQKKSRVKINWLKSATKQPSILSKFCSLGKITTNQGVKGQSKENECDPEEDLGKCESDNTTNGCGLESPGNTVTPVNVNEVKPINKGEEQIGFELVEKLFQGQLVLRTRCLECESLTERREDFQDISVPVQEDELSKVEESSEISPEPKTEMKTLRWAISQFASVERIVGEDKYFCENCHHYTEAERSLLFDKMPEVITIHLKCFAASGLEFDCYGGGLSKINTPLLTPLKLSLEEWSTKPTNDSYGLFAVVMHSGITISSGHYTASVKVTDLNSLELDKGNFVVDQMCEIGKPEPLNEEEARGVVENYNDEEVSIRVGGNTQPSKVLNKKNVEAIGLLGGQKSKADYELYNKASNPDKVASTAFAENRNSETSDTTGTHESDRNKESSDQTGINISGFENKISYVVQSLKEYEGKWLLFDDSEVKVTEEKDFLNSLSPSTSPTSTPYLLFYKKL
# In short: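 Kinetic fluorescence assay: 1nM USP1/UAF1, 15 min compound preincubation, then 150nM Ub-Rho; 480/540 nm.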
# [2] = S16 Schwann cell PMP22 intronic element beta-lactamase assay (AID 624044; calls by dose curve; further: nearly all actives have a fitted effect of over 15% in size); conditions: S16 rat Schwann cells, PMP22 element beta-lactamase FRET, 24 h; ratio activity, negative = inhibition: at 38.3 µM (top of the series)
# In short: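 Beta-lactamase reporter under a PMP22 intronic regulatory element in stable S16 rat Schwann cells; 24 h compound exposure. 460 nm blue signal normalized between DMSO (0%) and potassium clavulanate, with 535 nm FRET tracking viability; curves classed by r2 and response.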
# 7G8 = test: qHTS profiling for inhibitors of Plasmodium falciparum proliferation (AID 504749); further: nearly all actives have a fitted effect of over 60% in size; further: potency means the concentration at half of the fitted maximal effect; conditions: P. falciparum in erythrocytes, SYBR Green DNA, 72 h; series mostly up to 28.7 µM
# In short: (§1)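 SYBR Green fluorescence of parasite DNA, read after lysis and overnight dark incubation, measured growth over 72 h in erythrocyte culture at 0.3% parasitemia and 2.5% hematocrit. Data normalised to DMSO and 0.29 uM artemisinin, with plate-drift correction.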
# DIV17 = test: as above; conditions: P. falciparum in erythrocytes, SYBR Green DNA, 72 h; series mostly up to 28.7 µM
# In short: as §1
# TAB109 = test: as above; conditions: P. falciparum in erythrocytes, SYBR Green DNA, 72 h; series mostly up to 28.7 µM
# In short: as §1
# [3] = Inducers of the Endoplasmic Reticulum Stress Response (ERSR) in human glioma: Validation (AID 504836)
# In short: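 ERSR induction read as luciferase luminescence (Bright-Glo, 10 min at room temperature) in stably transfected human U87-MG glioma cells exposed to compounds for 16 h, using GRP78 as sensor.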
# [4] = target: Cytochrome P450 3A4 (Homo sapiens) (UniProt P08684); test: qHTS Assay for Activators of Cytochrome P450 3A4 (AID 885); further: nearly all actives have a fitted effect of over 65% in size
# Chain of Cytochrome P450 3A4 (Homo sapiens) (P08684 whole entry, looked up): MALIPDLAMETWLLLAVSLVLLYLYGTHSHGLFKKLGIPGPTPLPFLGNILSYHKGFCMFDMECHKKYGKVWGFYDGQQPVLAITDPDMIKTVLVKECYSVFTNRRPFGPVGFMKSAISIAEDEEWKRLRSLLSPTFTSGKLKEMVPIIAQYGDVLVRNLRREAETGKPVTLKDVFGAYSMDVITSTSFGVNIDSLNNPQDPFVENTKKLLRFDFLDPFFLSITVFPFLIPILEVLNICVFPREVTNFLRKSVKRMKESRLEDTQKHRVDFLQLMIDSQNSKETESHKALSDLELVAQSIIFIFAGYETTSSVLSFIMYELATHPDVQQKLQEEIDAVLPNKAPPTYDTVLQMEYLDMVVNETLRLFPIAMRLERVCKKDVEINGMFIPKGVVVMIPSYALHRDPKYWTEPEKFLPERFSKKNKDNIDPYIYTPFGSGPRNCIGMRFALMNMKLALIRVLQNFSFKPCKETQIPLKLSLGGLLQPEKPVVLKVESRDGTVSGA
# In short: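 Luminescent readout of luciferin formed from 25 uM Luciferin-PPXE (KM level) by 20 nM CYP3A4 in 200 mM KPO4, with 60 min NADPH-driven reaction at room temperature after 10 min compound exposure. Ketoconazole (57 uM) defined 100% inhibition.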
# [5] = target: Glucocorticoid receptor (Homo sapiens) (UniProt P04150); test: qHTS assay for small molecule agonists of glucocorticoid receptor signaling (AID 588532; active means well fitted curve in the direction sought with a large enough effect in the signal ratio, with a control signal flat; the % refers to the signal ratio); conditions: HeLa MMTV-bla, beta-lactamase ratio, agonist, 18 h; activation: stronger effect = higher value, percent of dexamethasone control, DMSO zero
# Chain of Glucocorticoid receptor (Homo sapiens) (P04150 whole entry, looked up): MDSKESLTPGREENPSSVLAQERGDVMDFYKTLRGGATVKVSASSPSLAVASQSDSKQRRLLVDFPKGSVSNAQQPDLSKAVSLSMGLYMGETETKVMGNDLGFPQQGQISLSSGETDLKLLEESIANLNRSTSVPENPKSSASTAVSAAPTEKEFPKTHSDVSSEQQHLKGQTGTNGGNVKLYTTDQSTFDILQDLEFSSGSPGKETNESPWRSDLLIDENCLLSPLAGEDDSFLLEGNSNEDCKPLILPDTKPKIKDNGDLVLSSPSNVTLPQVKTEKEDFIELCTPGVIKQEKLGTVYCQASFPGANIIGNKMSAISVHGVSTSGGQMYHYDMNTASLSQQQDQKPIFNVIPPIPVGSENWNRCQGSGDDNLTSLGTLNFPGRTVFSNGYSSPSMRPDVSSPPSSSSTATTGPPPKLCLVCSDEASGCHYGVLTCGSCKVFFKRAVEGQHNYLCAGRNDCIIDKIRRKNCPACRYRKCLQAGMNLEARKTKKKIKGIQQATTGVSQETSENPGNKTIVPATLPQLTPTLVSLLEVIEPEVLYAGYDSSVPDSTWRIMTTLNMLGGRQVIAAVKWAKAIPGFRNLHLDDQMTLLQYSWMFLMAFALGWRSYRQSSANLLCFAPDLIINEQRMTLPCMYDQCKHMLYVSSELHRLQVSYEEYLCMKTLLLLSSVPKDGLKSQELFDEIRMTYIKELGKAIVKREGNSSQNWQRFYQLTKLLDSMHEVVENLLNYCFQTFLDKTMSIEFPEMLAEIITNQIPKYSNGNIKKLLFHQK
# In short: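 Agonist-mode qHTS: GRE-driven beta-lactamase in HeLa cells exposed 18 h to titrated compounds (up to 92 uM), then CCF4 ratio read after 2 h at RT; Hill-fitted EC50, efficacy relative to 0.1 uM dexamethasone.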
# [6] = qHTS assay for environmental chemicals that activate the Aryl hydrocarbon Receptor (AhR) signaling pathway (AID 651777); conditions: 1A2-DRE human hepatoma cells, luciferase, 24 h; activation: stronger effect = higher value; further: nearly all actives have a fitted effect of over 15% in size; further: potency means the concentration at half of the fitted maximal effect
# In short: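 Measured luciferase activity, read 30 min after One-Glo addition at room temperature, from human hepatoma cells bearing a dioxin response element–CYP1A2 promoter reporter and exposed to compound for 24 hr at 37 C.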
# [7] = target: Peroxisome proliferator-activated receptor delta (Homo sapiens) (UniProt Q03181); test: qHTS assay for small molecule agonists of peroxisome proliferator-activated receptor delta signaling (AID 588534; calls by dose curve)
# Chain of Peroxisome proliferator-activated receptor delta (Homo sapiens) (Q03181 whole entry, looked up): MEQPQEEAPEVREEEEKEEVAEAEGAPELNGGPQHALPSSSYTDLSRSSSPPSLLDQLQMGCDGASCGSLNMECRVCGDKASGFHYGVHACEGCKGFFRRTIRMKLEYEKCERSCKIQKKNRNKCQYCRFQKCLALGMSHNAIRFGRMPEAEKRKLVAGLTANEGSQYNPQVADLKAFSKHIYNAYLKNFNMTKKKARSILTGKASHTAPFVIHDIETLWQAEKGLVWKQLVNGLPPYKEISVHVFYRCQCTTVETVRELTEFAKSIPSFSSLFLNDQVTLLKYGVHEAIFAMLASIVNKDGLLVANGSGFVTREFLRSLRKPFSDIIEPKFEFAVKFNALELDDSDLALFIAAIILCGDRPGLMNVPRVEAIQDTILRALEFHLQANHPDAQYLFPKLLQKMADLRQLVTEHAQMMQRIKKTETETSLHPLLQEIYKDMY
# In short: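 Agonist-mode beta-lactamase reporter readout (CCF4 dye, 2 h at RT) after 18 h at 37 °C exposure to a titration; Hill-equation fitting gave EC50 and maximal response.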
# [8] = target: Peroxisome proliferator-activated receptor delta (Homo sapiens) (UniProt Q03181); test: qHTS assay for small molecule antagonists of peroxisome proliferator-activated receptor delta signaling (AID 588535; active means well fitted inhibition curve with a large enough effect in the signal ratio, with a control signal flat, not every such curve was filed as active; the % refers to the signal ratio)
# In short: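 Titrations were run on PPAR-delta-UAS-bla HEK293T cells in charcoal/dextran-stripped serum, incubated 18 h at 37 C. CCF4 fluorescence (460/530 nm) after 2 h RT; Hill equation yields IC50 and maximal response.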
# [9] = target: Vitamin D3 receptor (Homo sapiens) (UniProt P11473); test: qHTS assay for small molecule antagonists of vitamin D receptor signaling (AID 588541; calls by dose curve;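 further: receptor activated by calcitriol during compound treatment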)
# Chain of Vitamin D3 receptor (Homo sapiens) (P11473 whole entry, looked up): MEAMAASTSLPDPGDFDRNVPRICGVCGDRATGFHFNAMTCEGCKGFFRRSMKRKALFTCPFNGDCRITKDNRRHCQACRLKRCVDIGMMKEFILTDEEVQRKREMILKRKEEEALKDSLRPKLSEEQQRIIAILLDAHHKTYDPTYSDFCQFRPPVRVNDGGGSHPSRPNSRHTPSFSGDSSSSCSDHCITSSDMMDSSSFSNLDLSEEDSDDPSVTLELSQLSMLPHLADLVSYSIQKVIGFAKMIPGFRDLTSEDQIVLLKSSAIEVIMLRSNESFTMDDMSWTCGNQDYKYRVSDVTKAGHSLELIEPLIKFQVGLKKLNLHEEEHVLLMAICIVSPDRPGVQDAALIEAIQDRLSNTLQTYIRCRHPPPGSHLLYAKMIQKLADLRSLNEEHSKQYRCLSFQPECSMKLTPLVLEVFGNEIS
# In short: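 Antagonist-mode beta-lactamase reporter assay: HEK293T VDR-UAS-bla cells were exposed to titrated compound alongside 1-alpha,25-dihydroxyvitamin D3 at 3 nM final for 16 h. Values were normalized to the 50 nM agonist control and DMSO basal, with IC50 and efficacy from Hill equation fits.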
# [10] = qHTS assay for small molecule antagonists of retinoid X receptor alpha signaling (AID 588546; active means well fitted inhibition curve with a large enough effect in the signal ratio, with a control signal flat, not every such curve was filed as active; the % refers to the signal ratio; further: potency means the concentration at half of the fitted maximal effect;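 on max response: cells stimulated with 9-cis-retinoic acid as agonist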); conditions: HEK293T RXRa-UAS-bla, beta-lactamase ratio, antagonist mode; measured here: W530 green channel, cytotoxicity proxy
# In short: (§2)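 Beta-lactamase reporter inhibition, read as CCF4 fluorescence ratio (ex 405, em 460/530 nm) after 2 h at RT. HEK293T UAS-bla cells, 2500/well, were stimulated with 9-cis-RA at 500 or 100 nM final alongside test compound for 18 h at 37 C.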
# [11] = target: Retinoic acid receptor RXR-alpha (Homo sapiens) (UniProt P19793); test: as above; conditions: HEK293T RXRa-UAS-bla, beta-lactamase ratio, antagonist mode
# Chain of Retinoic acid receptor RXR-alpha (Homo sapiens) (P19793 whole entry, looked up): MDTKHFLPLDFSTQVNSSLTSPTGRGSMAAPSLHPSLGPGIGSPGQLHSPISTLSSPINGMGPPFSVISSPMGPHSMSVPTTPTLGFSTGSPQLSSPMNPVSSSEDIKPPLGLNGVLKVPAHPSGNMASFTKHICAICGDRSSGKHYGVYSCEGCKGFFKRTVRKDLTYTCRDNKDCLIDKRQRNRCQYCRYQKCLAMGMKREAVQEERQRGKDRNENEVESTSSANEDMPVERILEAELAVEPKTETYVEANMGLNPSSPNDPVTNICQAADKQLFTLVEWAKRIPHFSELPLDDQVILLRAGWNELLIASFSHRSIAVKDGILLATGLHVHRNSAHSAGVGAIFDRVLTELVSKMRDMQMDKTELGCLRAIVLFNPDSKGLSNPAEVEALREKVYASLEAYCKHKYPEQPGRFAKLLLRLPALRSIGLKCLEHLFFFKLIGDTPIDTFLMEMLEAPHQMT
# In short: as §2
# [12] = target: Cytochrome P450 2D6 (Homo sapiens) (UniProt P10635); test: qHTS Assay for Inhibitors and Substrates of Cytochrome P450 2D6 (AID 891); further: potency means the concentration at half of the fitted maximal effect; nearly all actives have a fitted effect of over 60% in size
# Chain of Cytochrome P450 2D6 (Homo sapiens) (P10635 whole entry, looked up): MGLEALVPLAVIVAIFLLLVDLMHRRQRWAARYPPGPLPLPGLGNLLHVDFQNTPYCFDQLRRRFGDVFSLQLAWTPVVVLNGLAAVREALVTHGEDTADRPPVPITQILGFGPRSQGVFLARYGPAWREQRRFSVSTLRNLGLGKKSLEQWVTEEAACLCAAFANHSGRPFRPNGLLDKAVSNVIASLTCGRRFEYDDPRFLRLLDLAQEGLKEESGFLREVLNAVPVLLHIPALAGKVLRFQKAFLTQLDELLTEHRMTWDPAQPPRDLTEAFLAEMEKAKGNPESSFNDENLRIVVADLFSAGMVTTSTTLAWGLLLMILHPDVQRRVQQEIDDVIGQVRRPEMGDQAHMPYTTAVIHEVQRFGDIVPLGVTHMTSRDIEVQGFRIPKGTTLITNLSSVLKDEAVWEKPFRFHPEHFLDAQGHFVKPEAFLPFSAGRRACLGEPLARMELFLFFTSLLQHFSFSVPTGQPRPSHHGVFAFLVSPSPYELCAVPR
# In short: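 Luminescent read-out of luciferin formed by 5 nM human CYP2D6 demethylating 30 uM Luciferin-ME EGE (Km level) over 60 min at room temperature after NADPH regeneration addition. Data normalized to full inhibition by 1.43 uM quinidine.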
# [13] = target: DNA dC->dU-editing enzyme APOBEC-3G (Homo sapiens) (UniProt Q9HC16); test: qHTS for inhibitors of Vif-A3G interactions: Validation (AID 588379)
# Chain of DNA dC->dU-editing enzyme APOBEC-3G (Homo sapiens) (Q9HC16 whole entry, looked up): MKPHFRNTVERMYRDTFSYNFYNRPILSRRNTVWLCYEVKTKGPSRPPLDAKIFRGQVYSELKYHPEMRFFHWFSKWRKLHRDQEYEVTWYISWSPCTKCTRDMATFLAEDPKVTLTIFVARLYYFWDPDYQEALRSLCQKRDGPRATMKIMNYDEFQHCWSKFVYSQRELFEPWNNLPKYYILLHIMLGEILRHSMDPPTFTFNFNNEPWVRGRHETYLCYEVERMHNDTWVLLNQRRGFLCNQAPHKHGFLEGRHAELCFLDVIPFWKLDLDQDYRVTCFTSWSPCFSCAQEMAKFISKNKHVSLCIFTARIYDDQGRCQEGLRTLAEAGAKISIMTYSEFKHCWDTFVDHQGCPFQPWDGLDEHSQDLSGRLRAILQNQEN
# In short: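 Yellow fluorescence (Ex 488, Em 500-530) of Vif-coexpressing HeLa A3G-eYFP cells, scanned by Acumen cytometer, reports blocked A3G degradation. Cells plated at 700/well overnight at 37 deg C before compound addition, then a further overnight compound incubation at 37 deg C.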
# [14] = target: Mitogen-activated protein kinase 10 (Mus musculus) (UniProt Q61831); test: JNK3 AlphaScreen Assay (AID 530; active means well fitted curve in either direction with a large enough effect, not every such curve was filed as active;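 further: kinase came from lysate of stimulated human HepG2 cells; signal reports phosphorylation of biotinylated GST-cJun 1-79 at Ser73 with 10 µM ATP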)
# In short: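 qHTS titrations with 15 min compound pre-incubation before adding ATP (10 uM final). Read-out: AlphaScreen of Ser73-phosphorylated biotin-GST-cJun using HepG2 lysate JNK3 activated by IL-1β and TNFα.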
# [15] = target: 3',5'-cyclic-AMP phosphodiesterase 4B (Homo sapiens) (UniProt Q07343); test: qHTS Assay for Inhibitors of PDE-IV (AID 607; active means well fitted activation curve with a large enough effect in the main read-out, with a control signal flat, not every such curve was filed as active)
# Chain of 3',5'-cyclic-AMP phosphodiesterase 4B (Homo sapiens) (Q07343 whole entry, looked up): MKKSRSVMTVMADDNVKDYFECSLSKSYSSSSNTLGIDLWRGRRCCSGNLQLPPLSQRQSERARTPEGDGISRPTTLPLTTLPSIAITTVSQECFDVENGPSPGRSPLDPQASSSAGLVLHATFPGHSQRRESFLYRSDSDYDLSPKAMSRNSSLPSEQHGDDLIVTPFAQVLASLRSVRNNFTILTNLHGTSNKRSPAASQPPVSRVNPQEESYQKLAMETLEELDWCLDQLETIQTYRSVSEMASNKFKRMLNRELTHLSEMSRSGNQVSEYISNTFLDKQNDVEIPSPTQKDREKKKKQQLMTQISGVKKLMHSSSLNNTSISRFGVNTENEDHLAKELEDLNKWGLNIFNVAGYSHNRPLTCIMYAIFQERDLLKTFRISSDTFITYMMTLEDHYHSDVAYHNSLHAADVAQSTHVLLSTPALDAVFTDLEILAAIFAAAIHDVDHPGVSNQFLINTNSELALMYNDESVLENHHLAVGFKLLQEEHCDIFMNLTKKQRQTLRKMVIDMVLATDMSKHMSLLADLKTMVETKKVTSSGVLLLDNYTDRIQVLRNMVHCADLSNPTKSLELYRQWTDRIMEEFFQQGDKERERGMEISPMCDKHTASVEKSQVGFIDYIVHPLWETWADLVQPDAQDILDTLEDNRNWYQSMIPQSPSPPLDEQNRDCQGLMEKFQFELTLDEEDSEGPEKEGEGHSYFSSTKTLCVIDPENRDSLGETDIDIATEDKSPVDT
# In short: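 Cell-based read-out of cAMP via a modified cyclic nucleotide-gated channel and membrane potential dye (535/590 nm) in HEK293 cells expressing PDE4 endogenously. Compounds tested up to 22.9 uM final; 100 uM RO 20-1724 reference.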
# [16] = target: Cytochrome P450 3A4 (Homo sapiens) (UniProt P08684); test: qHTS Assay for Inhibitors and Substrates of Cytochrome P450 3A4 (AID 884); further: nearly all actives have a fitted effect of over 50% in size
# In short: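 Luminescent readout of luciferin produced by CYP3A4 (20 nM) dealkylation of Luciferin-PPXE, 25 uM (its KM). NADPH-driven reaction ran 60 min at RT after 10 min compound preincubation; data scaled to 57 uM ketoconazole as 100% inhibition.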
structure (smiles),measurement,setting,value
O=C1CC2OCC=C3CN4CC[C@]56c7ccccc7N1C5C2[C@H]3C[C@H]46 (some centres undefined),Potency,[1],inactive
same,Potency,[2],inactive
same,Potency,7G8,11.2 µM (active)
same,Potency,DIV17,inactive
CC(CO)NC(=O)C1C=C2c3cccc4[nH]cc(c34)CC2N(C)C1 (centres undefined),Potency,[1],inactive
same,Potency,[2],inactive
same,Potency,7G8,inactive
same,Potency,TAB109,inactive
C[C@@H](N)[C@@H](O)c1ccc(O)c(O)c1,Potency,[1],inactive
same,Potency,[2],inactive
same,Potency,7G8,inactive
same,Potency,DIV17,inactive
same,Potency,TAB109,inactive
CC(C)CCC(=O)OC1CCC2C3CCC4=CC(=O)CC[C@]4(C)C3CC[C@]12C (some centres undefined),Potency,7G8,10 µM (active)
same,Potency,DIV17,inactive
CN(C)[C@@H](Cc1ccccc1)c1ccccc1,Potency,[1],inactive
same,Potency,[2],inactive
same,Potency,TAB109,inactive
O=C1CC2OCC=C3CN4CCC56c7ccccc7N1C5[C@H]2[C@H]3C[C@H]46 (some centres undefined) (tested in a mixture with another compound),Potency,[1],inactive
same,Potency,[2],inactive
Cc1ccccc1/C=C/C1=NCCN1,outcome,[3],inactive
C[C@]12CC[C@H]3[C@@H](CC[C@@]45O[C@@H]4C(=O)C(C#N)C[C@]35C)[C@@H]1CC[C@@H]2O (some centres undefined),Potency,[1],inactive
same,Potency,[2],inactive
same,Potency,7G8,inactive
CC(C)(C)c1ccc(/C=C/C(=O)Nc2ccc3c(c2)OCCO3)cc1,outcome,[3],inactive
C[C@]12CCC3C(CCC4=C(Cl)C(=O)CC[C@@]43C)C1CCC2O (some centres undefined),Potency,[1],inactive
same,Potency,DIV17,inactive
CC1=CC(=O)c2c(O)cccc2C1=O,Potency,[4],inactive
COc1cc2c(cc1OC)-c1c(OC)c(OC)c(C=O)c3c1[C@H](C2)N(C)CC3,Potency,[4],inactive
CC(C)N(C(=O)CCl)c1ccccc1,activation,[5],-11.4% (inactive)
same,activation,[6],-1.87% (inactive)
O=C(NC(=O)c1c(F)cccc1F)Nc1ccc(Cl)cc1,outcome,[7],inactive
same,Potency,[8],inactive
same,Potency,[9],inactive
same,max response,[10],-10.4%
same,max response,[11],-3.02% (inactive)
same,Potency,[6],2.51 µM (active)
c1cnc2c(c1)ccc1cccnc12,outcome,[7],inactive
C=CCO[C@@H](Cn1ccnc1)c1ccc(Cl)cc1Cl,Potency,[12],5.01 µM (active)
CSc1nc(NC(C)C)nc(NC(C)C)n1,Potency,[9],inactive
same,activation,[6],-2.16% (inactive)
CCCCN(CC)c1c([N+](=O)[O-])cc(C(F)(F)F)cc1[N+](=O)[O-],activation,[5],-5.8% (inactive)
same,Potency,[8],inactive
same,Potency,[9],inactive
same,max response,[10],-9.26%
same,max response,[11],-14% (inactive)
same,activation,[6],-0.444% (inactive)
N#Cc1c(Cl)c(Cl)c(Cl)c(C#N)c1Cl,max response,[10],-33.7%
same,Potency,[11],7.08 µM (active)
C[C@]12[C@H](O)CC3C(CC[C@@H]4C[C@@H](O)CC[C@]34C)[C@@]1(O)CC[C@@H]2C1=CC(=O)OC1 (some centres undefined),outcome,[13],inactive
CCCc1cc2c(n1Cc1ccco1)C(C)C1CN(C(=O)c3ccccc3)C(C)(C(=O)OC)C21 (centres undefined),outcome,[14],inactive
same,outcome,[15],inactive
COc1ccc(CC2NCC(O)C2OC(C)=O)cc1 (centres undefined),Potency,[16],inactive
same,outcome,[13],inactive
